Results filed as inconclusive are left out. Calls of active or inactive are those of the source. Unless noted, calls follow the shape of the dose curve; as a rule, active = well fitted curve in the direction sought with a large enough effect; inconclusive = small, poorly fitted or top-dose-only effect, or another doubt; inactive = no such curve, though single readings can be large; an effect the other way counts as inactive or inconclusive.
Experiments:
[1] = Cytometric Cell-Based qHTS for Inhibitors of the mTORC1 Signaling Pathway in MEF (Tsc2-/-, p53-/-) Cells (AID 2660);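 also: Tsc2 and p53 null MEFs carrying empty vector with compound for 24 h; percent of cells above a phospho-rpS6 to PI ratio cutoff in each well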
In short: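 Percent of cells positive for normalized phospho-S6 staining is reported, with the cutoff set from rapamycin (7.5 nM) versus DMSO wells. Tsc2-/-, p53-/- MEFs received compound for 24 hrs.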

[2] = High Content Imaging Cell-Based qHTS for Inhibitors of the mTORC1 Signaling Pathway in MEF (Tsc2-/-, p53-/-) Cells (AID 2666); conditions: at 38.3 µM (top of the series);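 also: percent of cells scored positive for phospho-rpS6 Ser235/236 immunostaining by imaging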
In short: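 Inhibition of rpS6 phosphorylation is measured by immunofluorescence imaging in empty-vector Tsc2-/-, p53-/- mouse embryonic fibroblasts after 24 hrs compound exposure at 37 degree Celsius. Results are reported as % positive cells per well.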

[3] = High Content Imaging Cell-Based qHTS for Inhibitors of the mTORC1 Signaling Pathway in MEF Cells (AID 2667);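 also: Tsc2-/- p53-/- MEFs stably re-expressing wild-type Tsc2 exposed 24 h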
In short: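 Fixed-cell imaging of phospho-S6 (Ser235/236, Alexa-488) after 24 hrs of compound treatment at 37 degree Celsius. Signal was normalized to Hoechst, and thresholds from the highest and lowest wells split cells into % active versus % non-active.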

[4] = Cytometry Cell-Based qHTS for Inhibitors of the mTORC1 Signaling Pathway in MEF cells (AID 2668);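 also: Tsc2-/- p53-/- mouse embryonic fibroblasts stably re-expressing wild-type Tsc2; percent cells positive for phospho-rpS6 Ser235/236 relative to propidium iodide stain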
In short: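 Phospho-rpS6 (Ser235/236) immunofluorescence over PI signal, scored as % positive cells using thresholds from 7.5 nM rapamycin and DMSO wells, after 24 h compound exposure of WT-Tsc2-rescued Tsc2-/-, p53-/- MEFs. PI cell count recorded for viability.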

[5] = target: DNA polymerase III PolC-type (Bacillus subtilis (strain 168)) (UniProt P13267); assay: qHTS Validation Assay for the Inhibitors of DNA Replication in Gram-Positive Bacteria (AID 485295);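 also: reconstituted holoenzyme with PolC plus beta clamp SSB and primase; PicoGreen fluorescence of double-stranded DNA made on primed circular M13 template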
Sequence of DNA polymerase III PolC-type (Bacillus subtilis (strain 168)) (P13267 whole entry, looked up): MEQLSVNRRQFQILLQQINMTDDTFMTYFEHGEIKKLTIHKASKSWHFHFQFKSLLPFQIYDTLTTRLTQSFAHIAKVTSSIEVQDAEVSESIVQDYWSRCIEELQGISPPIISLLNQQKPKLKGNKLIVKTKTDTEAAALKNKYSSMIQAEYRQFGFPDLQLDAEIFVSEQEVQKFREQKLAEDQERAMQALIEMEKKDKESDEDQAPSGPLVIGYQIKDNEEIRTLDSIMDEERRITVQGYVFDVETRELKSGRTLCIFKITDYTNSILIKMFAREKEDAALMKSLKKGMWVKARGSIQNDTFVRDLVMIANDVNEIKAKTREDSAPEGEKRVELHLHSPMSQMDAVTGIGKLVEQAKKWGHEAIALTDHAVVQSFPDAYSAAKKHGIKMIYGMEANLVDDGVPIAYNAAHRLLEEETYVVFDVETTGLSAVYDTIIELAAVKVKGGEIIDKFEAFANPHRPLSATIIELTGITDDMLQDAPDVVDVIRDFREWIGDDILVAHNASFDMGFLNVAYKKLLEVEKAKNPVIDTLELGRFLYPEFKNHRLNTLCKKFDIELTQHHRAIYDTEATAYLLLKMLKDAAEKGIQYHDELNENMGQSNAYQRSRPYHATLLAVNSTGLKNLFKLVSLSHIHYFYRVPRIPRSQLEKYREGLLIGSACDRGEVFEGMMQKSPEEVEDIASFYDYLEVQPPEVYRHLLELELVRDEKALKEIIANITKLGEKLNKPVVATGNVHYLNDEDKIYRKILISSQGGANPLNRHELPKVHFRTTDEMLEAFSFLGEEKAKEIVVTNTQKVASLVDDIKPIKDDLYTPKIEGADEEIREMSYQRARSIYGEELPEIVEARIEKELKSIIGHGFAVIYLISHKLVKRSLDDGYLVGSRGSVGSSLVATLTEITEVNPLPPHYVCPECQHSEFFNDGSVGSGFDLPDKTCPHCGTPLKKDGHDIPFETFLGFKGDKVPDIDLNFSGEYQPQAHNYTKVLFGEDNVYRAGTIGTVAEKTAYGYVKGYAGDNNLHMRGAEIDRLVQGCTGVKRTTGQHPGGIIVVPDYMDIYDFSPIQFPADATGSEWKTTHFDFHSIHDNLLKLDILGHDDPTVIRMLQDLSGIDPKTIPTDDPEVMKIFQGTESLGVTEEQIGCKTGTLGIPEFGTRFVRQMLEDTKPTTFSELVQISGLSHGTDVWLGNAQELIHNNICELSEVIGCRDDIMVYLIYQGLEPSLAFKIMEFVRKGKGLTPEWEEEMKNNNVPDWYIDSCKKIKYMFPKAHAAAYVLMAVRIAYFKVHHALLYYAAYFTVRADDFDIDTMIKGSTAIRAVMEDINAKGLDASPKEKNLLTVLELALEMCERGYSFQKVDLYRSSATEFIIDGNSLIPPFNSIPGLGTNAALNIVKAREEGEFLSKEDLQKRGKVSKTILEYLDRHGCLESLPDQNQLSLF
In short: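 Double-stranded DNA product detected by PicoGreen fluorescence after EDTA quench. Compound incubated with B. subtilis holoenzyme (PolC, beta subunit, SSB, primase) before substrate addition; primed replication of M13Gori with dNTPs and NTPs at room temperature; DMSO defines 0% inhibition.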

[6] = target: Tumor susceptibility gene 101 protein (Homo sapiens) (UniProt Q99816); assay: qHTS Validation Assay for Iinhibitors of HIV-1 Budding by Blocking the Interaction of PTAP/TSG101 (AID 485342; calls by dose curve)
In short: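 Fluorescence polarization of 50 nM FITC-PTAP peptide bound to 10 uM Tsg101 binding domain was read after 20 min room-temperature incubation with compounds, in 10 mM HEPES pH 7.5, 0.15 M NaCl, 0.01% Tween 20.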

[7] = target: Beta-2 adrenergic receptor (Homo sapiens) (UniProt P07550); assay: qHTS validation assay of beta-arrestin-biased ligands of beta2-adrenergic receptor (AID 485366)
In short: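 Screening used a titration range of up to 46 microM in a beta-arrestin recruitment Tango luciferase assay. Cells in 1% FBS medium were treated 18 hr at 37 degrees C, and luminescence was normalized to %Activity.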

[8] = target: ATP-dependent 6-phosphofructokinase (Trypanosoma brucei brucei) (UniProt O15648); assay: qHTS Validation Assay to Find Inhibitors of T. brucei phosphofructokinase (AID 485368)
In short: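 PFK-generated ADP was measured after 45 min at room temperature using ADP-Glo. The reaction contained 0.5 mM F6P and 0.1 mM ATP.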

[9] = target: Thioredoxin reductase 1, cytoplasmic (Rattus norvegicus) (UniProt O89049); assay: qHTS Assay for Substrates of Mammalian Selenoprotein Thioredoxin Reductase 1 (TrxR1) (AID 488772);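 also: a drop in NADPH fluorescence below the no-compound background marks a TrxR1 substrate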
Sequence of Thioredoxin reductase 1, cytoplasmic (Rattus norvegicus) (O89049 whole entry, looked up): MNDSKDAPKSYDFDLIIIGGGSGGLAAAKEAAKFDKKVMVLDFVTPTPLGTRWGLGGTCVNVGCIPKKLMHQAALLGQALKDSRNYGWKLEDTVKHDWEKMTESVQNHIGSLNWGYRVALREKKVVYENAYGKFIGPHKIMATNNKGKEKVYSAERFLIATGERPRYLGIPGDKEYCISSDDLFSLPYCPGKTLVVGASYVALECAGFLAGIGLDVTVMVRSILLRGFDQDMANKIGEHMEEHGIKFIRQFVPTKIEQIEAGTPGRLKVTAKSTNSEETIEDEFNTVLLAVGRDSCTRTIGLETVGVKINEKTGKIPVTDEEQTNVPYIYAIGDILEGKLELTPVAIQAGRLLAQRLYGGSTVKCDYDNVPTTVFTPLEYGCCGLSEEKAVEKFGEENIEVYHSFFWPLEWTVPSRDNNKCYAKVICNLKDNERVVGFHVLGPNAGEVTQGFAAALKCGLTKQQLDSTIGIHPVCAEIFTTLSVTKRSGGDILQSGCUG
In short: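 In this dual-purpose format, potential substrates are identified from the first fluorescence read after selenite addition, not from the 8-minute delta. Rat enzyme is preincubated with NADPH and then with compound at ~22 deg C.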

[10] = target: Thioredoxin reductase 1, cytoplasmic (Rattus norvegicus) (UniProt O89049); assay: qHTS Assay for Inhibitors of Mammalian Selenoprotein Thioredoxin Reductase 1 (TrxR1) (AID 488773); conditions: Potency: inhibition;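 also: drop in NADPH fluorescence over an 8 min run after selenite addition; nearly all actives have a fitted effect of over 40% in size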
In short: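 Inhibition is scored from the loss of NADPH fluorescence between first and last reads of an 8-min kinetic run. Selenite (400 uM) was the substrate, added after 15 min compound preincubation at room temperature.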

[11] = target: M-phase phosphoprotein 8 (Homo sapiens) (UniProt Q99549); assay: qHTS Validation Assay for Inhibitors for MPP8 Chromodomain Interactions with Methylated Histone Tails (AID 488949);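 also: AlphaScreen signal from MPP8 chromodomain bound to biotinylated H3K9me3 peptide; top concentration of the series differs between compounds; nearly all actives have a fitted effect of over 55% in size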
In short: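 AlphaScreen proximity signal from streptavidin donor and Ni-chelate acceptor beads (10 ug/mL each) reported binding of MPP8 to trimethyl-K9 H3(1-18) peptide, both at 50 nM. The complex formed 30 min before a 30 min compound exposure at room temperature, in PBS pH 7.4.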

[12] = target: Methanococcus maripaludis chaperonin (MmCpn) (UniProt Q6LX38); assay: High-Throughput Screening for Modulators of Cytosolic Chaperonin Activity: MmCpn Primary Screen (AID 488978);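 also: 50 nM MmCpn enzyme hydrolysing 30 µM ATP at 37 °C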
Sequence of Methanococcus maripaludis chaperonin (MmCpn) (Q6LX38 1-543): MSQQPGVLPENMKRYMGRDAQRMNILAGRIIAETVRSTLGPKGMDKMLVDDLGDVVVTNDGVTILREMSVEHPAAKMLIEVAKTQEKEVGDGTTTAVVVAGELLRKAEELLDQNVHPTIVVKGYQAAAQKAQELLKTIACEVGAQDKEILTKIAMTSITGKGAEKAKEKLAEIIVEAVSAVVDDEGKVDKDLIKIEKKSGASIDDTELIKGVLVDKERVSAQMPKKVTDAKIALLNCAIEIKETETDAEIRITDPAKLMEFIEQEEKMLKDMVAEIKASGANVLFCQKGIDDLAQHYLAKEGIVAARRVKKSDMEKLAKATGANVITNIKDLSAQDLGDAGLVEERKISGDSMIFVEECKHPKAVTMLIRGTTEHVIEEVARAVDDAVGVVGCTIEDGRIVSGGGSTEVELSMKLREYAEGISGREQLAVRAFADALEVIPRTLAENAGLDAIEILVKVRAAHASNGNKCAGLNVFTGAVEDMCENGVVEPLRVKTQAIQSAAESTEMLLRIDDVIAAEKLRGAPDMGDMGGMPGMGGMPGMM
In short: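 ATPase activity of 50 nM MmCpn was assayed with 30 uM ATP, 10 minutes at 37C, after a 5 min compound preincubation at room temperature. ADP production was read as HTRF emission at 590 and 665 nm.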

[13] = target: D(1A) dopamine receptor (Homo sapiens) (UniProt P21728); assay: HTS Assay for Allosteric Agonists of the Human D1 Dopamine Receptor: Primary Screen for Agonists (AID 488981)
Sequence of D(1A) dopamine receptor (Homo sapiens) (P21728 whole entry, looked up): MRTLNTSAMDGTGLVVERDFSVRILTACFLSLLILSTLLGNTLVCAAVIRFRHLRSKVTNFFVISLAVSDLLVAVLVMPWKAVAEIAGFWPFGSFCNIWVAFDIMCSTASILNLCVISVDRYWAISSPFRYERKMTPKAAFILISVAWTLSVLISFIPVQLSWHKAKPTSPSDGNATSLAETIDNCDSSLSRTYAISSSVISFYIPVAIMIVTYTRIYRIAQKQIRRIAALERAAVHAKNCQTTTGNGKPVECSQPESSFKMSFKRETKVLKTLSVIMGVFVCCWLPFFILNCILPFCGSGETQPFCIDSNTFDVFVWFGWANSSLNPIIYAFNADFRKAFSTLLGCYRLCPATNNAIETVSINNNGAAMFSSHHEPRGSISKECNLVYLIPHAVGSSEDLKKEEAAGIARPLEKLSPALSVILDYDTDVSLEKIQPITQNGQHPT
In short: (§1)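 Tetracycline-induced HEK293 T-REx cells force-coupled to calcium signalling were incubated overnight at 30 C and dye-loaded at room temperature. Calcium flux over 180 s after compound addition flagged agonists; a further 180 s read after EC20 dopamine flagged potentiators.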

[14] = target: D(1A) dopamine receptor (Homo sapiens) (UniProt P21728); assay: HTS Assay for Allosteric Agonists of the Human D1 Dopamine Receptor: Primary Screen for Potentiators (AID 488982)
In short: as §1

[15] = target: D(1A) dopamine receptor (Homo sapiens) (UniProt P21728); assay: HTS Assay for Allosteric Agonists of the Human D1 Dopamine Receptor: Primary Screen for Antagonists (AID 488983);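 also: calcium flux response to an EC80 dopamine challenge measured with no-wash dye; nearly all actives have a fitted effect of over 65% in size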
In short: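 Calcium flux readout, no-wash dye, inducible HEK293 T-REx D1 line (force-coupled). Compound added after 10 s baseline, 180 s kinetic read; then dopamine at EC80, further 180 s read.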

[16] = Nrf2 qHTS screen for inhibitors: Validation (AID 493153; active = well fitted inhibition curve with a large enough effect in the main read-out, with a control signal flat, not every such curve was filed as active); conditions: viability change: measured here: cytotoxicity max response
In short: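 Concentration-response test in A549 ARE_Fluc reporter cells (5% FBS OPTI-MEM), compound exposure 18-24 h at 37°C, 5% CO2. Cell viability measured first by CellTiter-Fluor fluorescence; ARE-driven luciferase luminescence then measured as Nrf2 activity.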

[17] = qHTS for Inhibitors of Cell Surface uPA Generation: Validation Assay (AID 493164);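 also: RAW 264.7 macrophage cells exposed to compound for 18 h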
In short: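 Compounds are titrated over seven points (2.45 nM–38.3 uM final) onto pre-plated RAW 264.7 cells and incubated for 18 h. Retained intracellular ATP, measured with ATP-Lite, indicates blocked lethal factor entry.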

[18] = target: Peptidyl-prolyl cis-trans isomerase NIMA-interacting 1 (Homo sapiens) (UniProt Q13526); assay: qHTS Validation Assay to Find Inhibitors of Pin1 (AID 504536; active = well fitted inhibition curve with a large enough effect in the polarisation, with a control signal flat, not every such curve was filed as active; the % refers to the polarisation)
Sequence of Peptidyl-prolyl cis-trans isomerase NIMA-interacting 1 (Homo sapiens) (Q13526 whole entry, looked up): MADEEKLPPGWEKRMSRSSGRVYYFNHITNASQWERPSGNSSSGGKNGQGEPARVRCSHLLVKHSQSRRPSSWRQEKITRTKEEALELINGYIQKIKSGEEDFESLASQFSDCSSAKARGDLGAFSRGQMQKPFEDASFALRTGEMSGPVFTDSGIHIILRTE
In short: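 Fluorescence polarization competition: compounds (titration) displace HiFluor-488-labeled Pin1-1b peptide from Pin1 (0.3 uM final) in pH 7.5 HEPES buffer with DTT, 10 min at room temperature; %Activity normalized to no-enzyme wells, curves fitted.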

[19] = target: Phosphoglycerate kinase, glycosomal (Trypanosoma brucei brucei) (UniProt P07378); assay: qHTS Validation Assay to Find Inhibitors of Phosphoglycerate Kinase (AID 504547)
In short: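 In TEA buffer (100mM, pH 7.6) containing 5mM MgCl2 and 0.01% Tween-20, the GAPDH-coupled PGK reaction proceeded for 60 minutes at room temperature before a single luminescence reading using Kinase-Glo Plus.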

[20] = target: phosphoglycerate mutase (Leishmania major) (UniProt Q4Q090); assay: qHTS Validation Assay to Find Inhibitors of Phosphoglycerate Mutase (AID 504548);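 also: end-point luminescence from Kinase-GloPlus after the PGAM reaction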
Sequence of phosphoglycerate mutase (Leishmania major) (Q4Q090 1-553): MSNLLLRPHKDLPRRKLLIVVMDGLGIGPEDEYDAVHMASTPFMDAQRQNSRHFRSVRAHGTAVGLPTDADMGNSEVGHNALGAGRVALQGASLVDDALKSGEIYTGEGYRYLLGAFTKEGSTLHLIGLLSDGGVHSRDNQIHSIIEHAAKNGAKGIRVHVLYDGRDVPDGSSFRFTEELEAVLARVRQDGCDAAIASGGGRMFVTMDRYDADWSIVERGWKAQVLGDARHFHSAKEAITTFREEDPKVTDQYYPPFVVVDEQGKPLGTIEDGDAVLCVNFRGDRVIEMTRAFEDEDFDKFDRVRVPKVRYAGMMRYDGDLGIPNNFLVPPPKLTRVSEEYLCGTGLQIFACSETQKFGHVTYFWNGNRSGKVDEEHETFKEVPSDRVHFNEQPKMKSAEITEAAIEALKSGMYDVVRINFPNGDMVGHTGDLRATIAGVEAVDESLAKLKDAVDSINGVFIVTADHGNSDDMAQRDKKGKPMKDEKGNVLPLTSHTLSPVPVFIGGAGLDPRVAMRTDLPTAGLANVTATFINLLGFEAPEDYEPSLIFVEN
In short: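 Inhibition of L. major PGAM was assessed by Kinase-GloPlus luminescence following a 45-minute room-temperature reaction with enzyme at 1.25nM final.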

[21] = target: Ubiquitin carboxyl-terminal hydrolase 1 (Homo sapiens) (UniProt O94782); assay: Inhibitors of USP1/UAF1: Pilot qHTS (AID 504865);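 also: rhodamine fluorescence freed from ubiquitin-rhodamine substrate followed over time; top concentration of the series differs between compounds; nearly all actives have a fitted effect of over 35% in size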
In short: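 Deubiquitinase activity followed as kinetic rhodamine fluorescence release from 150 nM Ub-Rho. 1 nM USP1/UAF1 with compound, after 15 min room-temperature preincubation, in HEPES pH 7.8 buffer containing TCEP, EDTA, BSA and Tween-20.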

[22] = qHTS for Inhibitors of ATXN expression: Validation of Cytotoxic Assay (AID 588349)
In short: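 Cytotoxicity counter-screen: HEK293 cells exposed to compound titrations, 72 hr, 37 degrees C. Read-out is intracellular ATP (CellTiter Glo luminescence) as a viability measure.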

[23] = qHTS for Inhibitors of ATXN expression: Validation (AID 588378); also: nearly all actives have a fitted effect of over 75% in size
In short: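 Luciferase luminescence (Bright-Glo) from an ATXN2-FFLuc HEK293 line after 24 h compound exposure at 37 °C, preceded by a CellTiter-Fluor fluorescence viability read. Serial dilutions of a reference ATXN2 inhibitor and a luciferase inhibitor served as controls.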

[24] = target: Glutaminase kidney isoform, mitochondrial (Homo sapiens) (UniProt O94925); assay: qHTS for Inhibitors of Glutaminase (GLS): LOPAC Validation (AID 624146);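 also: glutamate product detected by oxidase and peroxidase coupled Amplex red fluorescence gain; nearly all actives have a fitted effect of over 60% in size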
Sequence of Glutaminase kidney isoform, mitochondrial (Homo sapiens) (O94925 whole entry, looked up, canonical isoform): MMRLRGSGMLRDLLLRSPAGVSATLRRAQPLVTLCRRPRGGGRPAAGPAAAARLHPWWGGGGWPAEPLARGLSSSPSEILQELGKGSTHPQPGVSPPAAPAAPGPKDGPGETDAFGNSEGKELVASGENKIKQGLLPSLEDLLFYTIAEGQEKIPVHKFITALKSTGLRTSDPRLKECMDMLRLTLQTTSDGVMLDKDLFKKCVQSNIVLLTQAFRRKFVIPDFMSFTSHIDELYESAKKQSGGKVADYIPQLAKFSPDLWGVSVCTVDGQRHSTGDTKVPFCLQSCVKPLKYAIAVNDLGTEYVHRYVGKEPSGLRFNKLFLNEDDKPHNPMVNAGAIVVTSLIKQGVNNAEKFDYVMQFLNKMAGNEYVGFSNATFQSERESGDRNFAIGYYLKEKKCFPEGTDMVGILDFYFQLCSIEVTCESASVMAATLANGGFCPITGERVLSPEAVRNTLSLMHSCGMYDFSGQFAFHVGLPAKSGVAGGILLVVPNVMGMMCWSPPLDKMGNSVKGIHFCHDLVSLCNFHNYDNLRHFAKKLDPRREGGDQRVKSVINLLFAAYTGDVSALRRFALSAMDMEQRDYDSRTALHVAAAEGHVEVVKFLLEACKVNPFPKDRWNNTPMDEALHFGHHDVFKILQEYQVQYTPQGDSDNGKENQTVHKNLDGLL
In short: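 Read-out is an Amplex red fluorescence increase coupled through glutamate oxidase and HRP, measured before and after 30 min room-temperature incubation. hKGA is in 45 mM KH2PO4 (pH 8.2) with 0.02% Tween-20; glutamine added as 1mM solution.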

[25] = qHTS of Trypanosoma Brucei Inhibitors: LOPAC Validation (AID 624147)
In short: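 Luminescent Kinase-Glo Plus end-point after 45 min room-temperature reaction of T. brucei pyruvate kinase started with 130 uM ADP (final). Buffer TEA 50 mM pH 7.2 with KCl, MgCl2, BSA, Tween-20; titration-based qHTS with fitted concentration-effect curves.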

[26] = target: Glucagon-like peptide 1 receptor (Homo sapiens) (UniProt P43220); assay: qHTS of GLP-1 Receptor Agonists: LOPAC Validation (AID 624148);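 also: higher luminescence signal means agonism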
Sequence of Glucagon-like peptide 1 receptor (Homo sapiens) (P43220 whole entry, looked up): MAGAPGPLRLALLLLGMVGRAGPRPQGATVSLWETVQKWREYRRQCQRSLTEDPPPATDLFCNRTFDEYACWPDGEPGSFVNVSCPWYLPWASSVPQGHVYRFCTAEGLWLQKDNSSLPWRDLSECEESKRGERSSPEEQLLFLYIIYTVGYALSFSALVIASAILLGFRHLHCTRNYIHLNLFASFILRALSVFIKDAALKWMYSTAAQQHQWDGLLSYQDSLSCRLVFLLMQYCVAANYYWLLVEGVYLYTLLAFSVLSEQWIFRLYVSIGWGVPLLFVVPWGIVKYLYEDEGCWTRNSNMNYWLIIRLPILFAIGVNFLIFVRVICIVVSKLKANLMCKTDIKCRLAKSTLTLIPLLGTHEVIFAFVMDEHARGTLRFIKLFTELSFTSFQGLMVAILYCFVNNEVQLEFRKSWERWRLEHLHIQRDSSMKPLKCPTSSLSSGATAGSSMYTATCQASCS
In short: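 HEK293 cells stably co-expressing a cAMP-responsive luciferase reporter and a hypersensitive GLP-1R were plated 12 h at 37 °C and exposed to compounds for 4-6 hr at 37 °C, 5% CO2. Luminescence was read 12 min after adding detection reagent.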

[27] = qHTS of Nrf2 Activators: LOPAC Validation (AID 624149)
In short: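 AREc32_Fluc cells, 1000/well, OPTI-MEM + 5% FBS, o/n 37 deg C 5% CO2; compound pin-transfer, 24 hr 37 deg C; Steady-Glo 30 min RT, luminescence read.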

[28] = HTS Assay for Allosteric Antagonists of the Human D2 Dopamine Receptor: Hit Validation in HTRF (AID 624455)
In short: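 HTRF read-out; cells stably expressing D1 receptor; hits scored for inhibition of D1-mediated response. Primary screen: calcium flux, force-coupled inducible Hek293 Trex D2 line, antagonism vs EC80 dopamine.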

C[C@H](Cc1ccccc1)Nc1ncnc2c1ncn2[C@@H]1O[C@H](CO)[C@@H](O)[C@H]1O
inactive: outcome [1] | outcome [2] | Potency [3] | Potency [4] | Potency [5] | outcome [6] | outcome [7] | Potency [8] | outcome [9] | Potency [10] | Potency [11] | outcome [12] | outcome [13] | outcome [14] | outcome [15] | outcome [16] | outcome [17] | Potency [18] | Potency [19] | outcome [20] | Potency [21] | Potency [22] | Potency [23] | Potency [24] | outcome [25] | outcome [26] | outcome [27] | outcome [28]
6.66%: viability change [16]

— PubChem BioAssay (NCATS)
